Reference: article PMC4336329 (PLoS ONE, 2015)
The whole screen tested about 310,000 compounds, of which about 14,000 (4.5%) showed an effect of 50% or more. Effects have a minus sign here. What follows is part of a selection rich in strong results, with near analogues and random picks from the rest.

The compounds below were run against human ether-à-go-go-related gene (hERG) potassium channel (human, UniProt Q12809) (assay: primary screen, population patch clamp on CHO cells stably expressing hERG; higher = less effect of the substance).
Sequence of human ether-à-go-go-related gene (hERG) potassium channel (Q12809 whole entry, looked up): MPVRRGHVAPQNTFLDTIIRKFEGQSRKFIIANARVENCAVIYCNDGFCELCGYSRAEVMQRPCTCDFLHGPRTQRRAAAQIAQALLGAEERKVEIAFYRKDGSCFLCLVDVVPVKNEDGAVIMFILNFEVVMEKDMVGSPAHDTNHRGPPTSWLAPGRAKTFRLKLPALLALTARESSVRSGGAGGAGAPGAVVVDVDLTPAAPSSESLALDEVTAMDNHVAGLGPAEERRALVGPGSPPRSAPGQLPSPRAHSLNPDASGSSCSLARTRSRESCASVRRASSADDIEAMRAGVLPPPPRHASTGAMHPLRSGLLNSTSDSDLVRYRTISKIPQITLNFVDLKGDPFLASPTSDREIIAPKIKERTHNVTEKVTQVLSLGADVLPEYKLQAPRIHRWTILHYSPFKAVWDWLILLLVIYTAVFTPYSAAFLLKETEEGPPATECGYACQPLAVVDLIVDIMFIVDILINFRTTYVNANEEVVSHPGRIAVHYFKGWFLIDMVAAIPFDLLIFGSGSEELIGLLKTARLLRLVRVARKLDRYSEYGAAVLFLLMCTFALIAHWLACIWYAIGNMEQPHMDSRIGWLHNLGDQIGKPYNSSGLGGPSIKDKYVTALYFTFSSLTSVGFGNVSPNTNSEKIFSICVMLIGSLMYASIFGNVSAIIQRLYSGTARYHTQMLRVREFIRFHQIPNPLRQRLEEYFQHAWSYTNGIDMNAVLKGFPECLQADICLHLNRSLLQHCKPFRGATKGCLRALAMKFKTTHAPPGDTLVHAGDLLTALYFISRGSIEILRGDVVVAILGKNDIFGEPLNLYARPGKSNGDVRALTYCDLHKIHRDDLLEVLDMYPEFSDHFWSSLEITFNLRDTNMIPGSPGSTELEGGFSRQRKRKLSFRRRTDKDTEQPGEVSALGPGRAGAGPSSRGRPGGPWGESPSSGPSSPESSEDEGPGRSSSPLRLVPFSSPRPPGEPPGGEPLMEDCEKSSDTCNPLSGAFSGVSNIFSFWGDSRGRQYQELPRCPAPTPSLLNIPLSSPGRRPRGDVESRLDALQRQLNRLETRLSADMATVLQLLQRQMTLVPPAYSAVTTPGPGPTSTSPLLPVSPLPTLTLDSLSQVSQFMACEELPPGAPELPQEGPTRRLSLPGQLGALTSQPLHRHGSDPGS
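Further: peak tail current of the secondary pulse compared with the same well before compound.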

Row | Compound | hERG current change (%, negative = inhibition) at 10uM [%]
1 | CC1CN(CC(O)COc2ccc(C#N)cc2)CCN1CC(O)COc1ccc(C#N)cc1 (stereo not shown) | -77.2
2 | Cc1ccccc1OCCC(=O)OCC(=O)Nc1cc(S(=O)(=O)N2CCOCC2)ccc1Cl | -27.8
3 | CCOc1ccc(NC(=O)N2CCCC2C(=O)NCC2CCCO2)cc1 (stereo not shown) | 18.5
4 | O=C(Nc1ccc(Cl)cc1)C(c1ccccc1)N1CCOCC1 (stereo not shown) | -27.6
5 | COc1cc(-c2[nH]ncc2CN2CCN(Cc3cccs3)CC2)cc(OC)c1OC | -50.3
6 | CC(Sc1nc2ccccc2c(=O)n1CC1CCCO1)C(=O)N(C)Cc1ccccc1 (stereo not shown) | -59.8
7 | FC(F)Oc1ccc(NC(=S)NCc2nc3ccccc3[nH]2)cc1 | -79.2
8 | CS(=O)(=O)c1ccc(NC(=O)c2cccc(-n3cnnn3)c2)cc1 | 12.1
9 | CCOc1ccccc1NC(=O)N1CCC(C(=O)c2ccc(F)cc2)CC1 | -32
10 | COc1ccc(CC2(CO)CCN(Cc3cccc4nccnc34)CC2)cc1 | -70.9
11 | O=S(=O)(c1cccc(COc2ccc(Cl)cc2Cl)c1)N1CCOCC1 | 3.46
12 | O=c1[nH]c2ccccc2n1C1CCN(CCCC(c2ccc(F)cc2)c2ccc(F)cc2)CC1 | -77.6
13 | O=C(Nc1c2c(nn1-c1ccccc1)CS(=O)(=O)C2)c1ccccc1C(F)(F)F | 14.3
14 | Cc1ccc2[nH]c(=O)c(C(c3nnnn3C3CCCC3)N(Cc3cccnc3)Cc3ccco3)cc2c1 (stereo not shown) | -5.71
15 | COc1ccc(C(=O)c2cnc3ccccc3c2-c2ccccc2)cc1 | -9.47
16 | CCOc1ccccc1C(=O)Nc1ccc2nc(N3CCN(c4ncccn4)CC3)cc(C)c2c1 | -8.08
17 | CN(C)CCNc1c2c(c(C#N)c3nc4ccccc4n13)CCCC2 | -23.5
18 | CC1(C)CC(=O)C2=C(C1)c1c(ccc3ccccc13)NC2c1ccco1 (stereo not shown) | 14.1
19 | COc1ccc(N(CC(=O)Nc2ccc(F)c(F)c2)S(=O)(=O)c2c(C)[nH]c(=O)[nH]c2=O)cc1 | 19.9
20 | Cc1nc2c3ccccc3nc(NNC(=O)CCC(=O)N3CCN(c4ccccc4)CC3)n2n1 | -28.5
21 | O=S(=O)(c1ccccc1)N(CC(O)CN1CCCC1)c1ccccc1 (stereo not shown) | -19
22 | O=C(Nc1ccc(F)cc1F)c1cc(=O)n(-c2ccccc2)c(=O)[nH]1 | 6.37
23 | C=CCc1cc(Cl)ccc1OCCCNC(C)CC.O=C(O)C(=O)O (stereo not shown) | -55.7

Row | Compound | hERG current change (%, negative = inhibition) at 10uM [%]
24 | CC(=O)Nc1ccc(S(=O)(=O)N2CCSC2)cc1 | 1.65
25 | Br.C=CCN1CCc2cc(O)c(O)cc2C(c2ccccc2)C1 (stereo not shown) | -23.9
26 | CC(C)CCN1CCN(Cc2cccc3cccnc23)CC1CCO (stereo not shown) | -26.2
27 | O=S(=O)(Cc1ccccc1)N1CCN(C/C=C/c2ccccc2)CC1 | -5.88
28 | OCCCNC(=S)Nc1ccc(Oc2ccccc2)cc1 | 1.06
29 | C/C(CC(=O)NC(C)(C)C)=N\NC(N)=S | 20
30 | Cc1ccc(C)c(S(=O)(=O)N2CCN(C(=O)CCc3nc4ccccc4c(=O)[nH]3)CC2)c1 | -47.1
31 | COn1c(-c2ccc(Cl)cc2)nc2ccc(Cl)cc21 | -4.56
32 | CCn1c(CCn2ccnc2C)n[nH]c1=S | -1.48
33 | CCc1cccc(NC(=O)CCCN2C(=O)C(c3ccccc3)Oc3cccnc32)c1 (stereo not shown) | -2.79
34 | CCCOc1ccc(C2=CSC3=NCCN23)cc1.Cl | -28.3
35 | CCCS(=O)(=O)c1nc(S(=O)(=O)c2ccc(C)cc2)c(N2CCc3ccccc3C2)s1 | 5.34
36 | O=C(Cn1c(CN2CCCCC2)nc2ccccc2c1=O)NCc1ccco1 | -15.4
37 | O=C(NCc1ccncc1)/C(=N/O)c1ccccc1 | 18.7
38 | OCC1(Cc2ccc(Cl)cc2)CCN(CC2CC=CCC2)CC1 (stereo not shown) | -76.7
39 | COC(=O)c1ccccc1NC(=O)N1CCCC1 | -11.9
40 | CC(C)=CCN1CCN(Cc2ccc(Oc3ncccn3)cc2)CC1CCO (stereo not shown) | 9.1
41 | O=S(=O)(c1ccc(Cl)cc1)N1CCN(C(=S)Nc2ccccc2F)CC1 | 2.92
42 | Brc1ccc(OCc2nc(-c3ccccn3)n[nH]2)cc1 | -3.04
43 | Cc1ccc(CCNC(=O)C2CCN(c3nn4c(=O)cc(C)nc4s3)CC2)cc1 | -33.4
44 | CC(C)n1cnc2cc(NCc3ccccc3O)ccc21 | 3.94
45 | Cc1ccc(OCC(=O)c2ccc3c(c2)CCCC3)cc1C | 4.7
46 | Cc1ccc(NC(=O)COc2ccc(S(=O)(=O)N3CCOCC3)cc2)cc1 | 7.98
